The structures appear in SMILES notation.

This experiment concerns Neuregulin-1 EGF-like domain. Put plainly: small molecules binding NRG1 EGF domain – biochemical, small-molecule microarray, 635 nm fluorescence, primary screen (AID 1081).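 Note: binding of the protein to compounds printed on small-molecule microarray slides.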 Conditions: higher = more signal.
Regarding `Cc1ccc(S[C@]2(C(=O)O)CC(=O)N(Cc3cc(C(F)(F)F)cc(C(F)(F)F)c3)[C@@H]2c2ccc(CO)cc2)cc1`, the composite z-score came out at 0.406. In the case of `CCOC(=O)[C@H]1[C@@H]2C(=O)N3CCC[C@H]3[C@H](O[Si](C(C)C)(C(C)C)C(C)C)[C@H]2C=C2CCN(S(=O)(=O)c3ccc(C)cc3)C[C@H]21` it was 1.08; in that of `CO[C@H]1O[C@H](CO)[C@@H](OC(=O)Nc2ccccc2-c2ccccc2)[C@H](OC(=O)Nc2ccc3c(c2)OCO3)[C@H]1OC(=O)Nc1ccc2c(c1)OCO2`, 1.35; in that of `COc1ccccc1CN1C(=O)c2ccccc2[C@@]2(Cc3ccccc3N(CC(F)(F)F)C2=O)[C@@H]1c1ccc(CO)cc1`, 0.778. On to `CN(C)C(=O)[C@@]1(Cc2ccccc2CN=[N+]=[N-])N=C(c2ccc(OCCCO)cc2)O[C@H]1c1ccccc1CN=[N+]=[N-]`, for which the composite z-score came out at 1.29.

Compound `COc1ccc(CCN2C(=O)[C@@]3(Cc4ccccc42)c2ccccc2C(=O)N(Cc2ccccc2OC)[C@H]3c2ccc(CO)cc2)cc1` yielded a composite z-score of -0.322.

`O=C1C2C=CC(C(O)c3ccc(Br)cc3)N(Nc3ccccc3F)C2C(=O)N1c1ccccc1` (centres undefined) had a composite z-score of 1.06. In the case of `C=CCC(OC(C)=O)[C@@H]1[C@@H](N(Cc2cccc3ccccc23)C(=O)Cc2ccc(OC)cc2)c2cc(OCCCO)ccc2N1C(=O)c1ccc2ccccc2n1` (some centres undefined) it was 0.154. For `COC(=O)C(CC#Cc1ccc2c(c1)[C@]1(C(=O)N2)[C@H](c2ccccc2OCCO)N2[C@H](c3ccccc3)[C@H](c3ccccc3)OC(=O)[C@H]2[C@@H]1C(=O)NC[C@H](O)c1ccccc1)C(=O)OC` the value was 1.25.

The values above are taken from PubChem BioAssay.
